Reference: the supplement of paper PMC6555819

Columns and labels:
Assay in all cases: PBM binding z-score (relative to random genomic background probes); higher = stronger binding; sequences stand for … in GC…GCGATTGACAGCGTAGAATGAAGG
[1] = test system: FXR:RXRa (NR concentration 270 nM, RXRa partner concentration 90 nM)
Procedure, shortened: (§1)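 Each nuclear receptor dimer, without ligand, was incubated for 1 h on custom Agilent 4×180K protein-binding microarrays. Binding was detected with antibodies against each partner (one per run), and scanned fluorescence was regression-normalized. The binding z-scores are referenced to random human genomic background probes.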

[2] = test system: LXRa:RXRa (NR concentration 270 nM, RXRa partner concentration 90 nM)
Procedure, shortened: as §1

[3] = test system: LXRa homodimer (NR concentration 270 nM)
Procedure, shortened: as §1

[4] = test system: LXRb:RXRa (NR concentration 270 nM, RXRa partner concentration 90 nM)
Procedure, shortened: as §1

[5] = test system: LXRb homodimer (NR concentration 270 nM)
Procedure, shortened: as §1

[6] = test system: PPARa:RXRa (NR concentration 270 nM, RXRa partner concentration 90 nM)
Procedure, shortened: as §1

[7] = test system: PPARg:RXRa (NR concentration 180 nM, RXRa partner concentration 90 nM)
Procedure, shortened: as §1

[8] = test system: PPARg:RXRa 270nM:90nM, anti-RXR (NR concentration 270 nM, RXRa partner concentration 90 nM)
Procedure, shortened: as §1

[9] = test system: PPARg:RXRa 30nM:10nM, anti-RXR (NR concentration 30 nM, RXRa partner concentration 10 nM)
Procedure, shortened: as §1

[10] = test system: PPARg:RXRa 90nM:30nM, anti-RXR (NR concentration 90 nM, RXRa partner concentration 30 nM)
Procedure, shortened: as §1

[11] = test system: PPARg:RXRa DBDmut IVT, anti-RXR (DBD mutation: RXRa K156A/R161A, NR concentration 270 nM, RXRa partner concentration 90 nM)
Procedure, shortened: as §1

[12] = test system: PPARg:RXRa IVT, anti-PPARg (NR concentration 270 nM, RXRa partner concentration 90 nM)
Procedure, shortened: as §1

[13] = test system: PPARg DBDmut:RXRa IVT, anti-PPARg (DBD mutation: PPARg1 K132A/R137A, NR concentration 270 nM, RXRa partner concentration 90 nM)
Procedure, shortened: as §1

[14] = test system: PPARg DBDmut IVT, anti-PPARg (DBD mutation: PPARg1 K132A/R137A, NR concentration 270 nM)
Procedure, shortened: as §1

[15] = test system: PPARg homodimer (NR concentration 180 nM)
Procedure, shortened: as §1

[16] = test system: PXR:RXRa (NR concentration 270 nM, RXRa partner concentration 90 nM)
Procedure, shortened: as §1

[17] = test system: PXR homodimer (NR concentration 270 nM)
Procedure, shortened: as §1

[18] = test system: RARa:RXR (NR concentration 270 nM, RXRa partner concentration 90 nM)
Procedure, shortened: as §1

[19] = test system: RARa homodimer (NR concentration 270 nM)
Procedure, shortened: as §1

[20] = test system: RARb:RXRa (NR concentration 270 nM, RXRa partner concentration 90 nM)
Procedure, shortened: as §1

Sequence | PBM binding z-score [1] | PBM binding z-score [2] | PBM binding z-score [3] | PBM binding z-score [4] | PBM binding z-score [5] | PBM binding z-score [6] | PBM binding z-score [7] | PBM binding z-score [8] | PBM binding z-score [9] | PBM binding z-score [10] | PBM binding z-score [11] | PBM binding z-score [12] | PBM binding z-score [13] | PBM binding z-score [14] | PBM binding z-score [15] | PBM binding z-score [16] | PBM binding z-score [17] | PBM binding z-score [18] | PBM binding z-score [19] | PBM binding z-score [20]
TCATATAGGTAAACGGTGAAAGTCGGTGTGGTAA | 0.188 | 0.878 | 0.118 | 0.712 | -0.229 | 2.17 | 2.41 | 4.15 | 4.43 | 4.57 | 4.37 | 3.34 | 1.61 | 0.702 | 0.811 | 0.39 | 0.405 | 0.111 | 0.67 | 0.522
GCTATTAGTTGACAGGGCAACCGAATGATTCTCG | -0.301 | -0.298 | -0.0236 | -0.0105 | -0.293 | 0.0349 | 0.532 | 0.626 | -0.199 | 0.442 | 0.297 | 0.029 | 0.0418 | 0.353 | 0.467 | -0.171 | 0.105 | -0.228 | 0.00268 | 0.489
GCTAGTTGGTCAGTAAAAGGTCACATACCGGTCG | 2.76 | 4.16 | 4.82 | 4.01 | 0.816 | 4.22 | 2.57 | 4.42 | 2.3 | 3.92 | 1.23 | 2.96 | 0.372 | 0.203 | 6.37 | 4.88 | 0.988 | 5.66 | 3.62 | 4.23
CGAAGTAGGTCAAGGACAGTGAATCTCCGCACGC | 3.88 | 2.75 | 0.0941 | 1.82 | -0.179 | 5.28 | 8.14 | 6.95 | 4.62 | 6.44 | 8.4 | 8.73 | 5.06 | 1.85 | 2.14 | 1.39 | -0.253 | 2.46 | 0.686 | 3.95
TCATATAGATAAAAGGTGAAAGTCGGTGTGGTAA | 1.52 | 1.57 | 0.231 | 1.67 | -0.152 | 3.28 | 3.63 | 5.16 | 5.42 | 5.56 | 3.23 | 2.25 | 0.674 | 0.805 | 1.56 | 1.12 | 0.535 | 1.83 | 1.65 | 1.73
TCTAGTTGGTCACGGAGGTCACACCCGACGGGTA | 3.19 | 3.31 | 2.4 | 3.2 | 0.762 | 3.73 | 3.54 | 4.03 | 3.5 | 3.66 | 2.48 | 4.28 | 1.28 | 1.19 | 2.95 | 4.15 | 1.24 | 4.2 | 1.58 | 3.79
TGAATGAGGTTAAAAATCAGGGAACGTGGCGTCG | 1.83 | 1.78 | -0.491 | 1.1 | 0.545 | 2.87 | 1.72 | 2.33 | 1.16 | 1.77 | 1.43 | 1.8 | 0.361 | 0.195 | -0.0328 | 0.848 | -0.0817 | 1.45 | -0.472 | 1.32
TCTAGTTGGTCACGGAGGTCACACACGACGGGTA | 3.14 | 3.39 | 2.59 | 3.33 | 0.773 | 4.01 | 3.79 | 4.11 | 3.73 | 3.75 | 2.46 | 4.2 | 1.49 | 1.18 | 3.41 | 4.41 | 1.8 | 4.53 | 1.29 | 3.82
CCTACTGGGCCAAGGTTATTGATCAGTCAAAGCA | 0.116 | 0.594 | -0.113 | 0.269 | -0.596 | 1.78 | 2.64 | 3.06 | 0.701 | 2.48 | 3.46 | 3.58 | -0.243 | -0.723 | 0.597 | 0.145 | -0.133 | 0.421 | -0.486 | 0.659
TCTGCTAGGTTAGTTGGTCAGCTAACGAGCTGCC | -0.522 | -0.402 | -0.882 | -0.708 | -0.0822 | 0.052 | -0.648 | 0.707 | 0.944 | 0.973 | 1.37 | 1.5 | -0.266 | -0.918 | -1.12 | -0.398 | -1.1 | -0.512 | -1.39 | 0.525
TCTAGTTGGTCACGGAGGTCATACACGACGGGTA | 3.53 | 3.79 | 3.37 | 3.52 | 0.955 | 3.92 | 3.08 | 3.93 | 3.65 | 3.86 | 2.41 | 3.69 | 1.98 | 1.06 | 2.96 | 4.57 | 2.33 | 4.38 | 1.78 | 3.59
TCTAGTAGATCAACAGGAGGTTAAGAAAGATCGA | 0.568 | 1.07 | 0.252 | 0.768 | -0.7 | 1.36 | 0.296 | 1.55 | 2.92 | 2.01 | 1.67 | 0.911 | 0.0951 | -0.146 | 0.637 | 0.739 | 0.18 | 1.05 | 0.751 | 0.445
TCGAGTAGGTTAGGGGCATACAGAATGGCGTCGA | 0.679 | 0.555 | -0.335 | 0.825 | -0.198 | 1.39 | 1.04 | 1.65 | 1.4 | 1.6 | 1.98 | 1.38 | 0.000515 | -1.13 | 0.459 | 0.501 | 0.171 | 0.678 | -0.124 | 1.06
AGTCAAAGTTCACCAGGTAACGTAAGATTCAGCT | 6.31 | 5.59 | 3.52 | 3.85 | 1.05 | 5.19 | 6.96 | 6.68 | 3.83 | 6.1 | 1.37 | 4 | 1.09 | 1.39 | 3.02 | 4.67 | 2.63 | 4.15 | 1.72 | 5.18
